FadD28 FP inh: M. tuberculosis FadD28 bisubstrate binding inhibition; FadD28 bisubstrate probe binding, fluorescence polarization; inhibition, % at 12.5 µM; 360,000 tested, 0.22% active; in the data active = inhibition above about 8.5%, passing the limit was not always enough
Y pestis TopoI: blocks Yersinia pestis topoisomerase I activity; Y. pestis Topo-I cleavage product accumulation, plate reader; activity, % at 10 µM; 360,000 tested, 0.064% active; in the data active = activity above about 50%, passing the limit was not always enough
BioA inh: BioA (M. tuberculosis) enzyme inhibition. inhibition, % at 9.99 µM. purified M. tuberculosis BioA enzyme, plate reader. 360,000 tested, 0.096% active; in the data active = inhibition above about 40%
TcdB inh: blocks C. difficile toxin B glycohydrolase activity. TcdB glycohydrolase enzymatic assay, plate reader. inhibition, % at 9.99 µM. 350,000 tested, 0.24% active. AID 652162; in the data active = inhibition above about 10%
The depositor's hits bear a star; . = not tested or not shown. Sampled rows, rich in hits. Any-hit rate of the full collection: about 0.45%.

SMILES	FadD28 FP inh	Y pestis TopoI	BioA inh	TcdB inh
Cc1ccc(SCc2cc(=O)[nH]c(Nc3nc(C)c4ccccc4n3)n2)cc1	-2	-1	.	.
Cc1ccc(SCc2cc(=O)[nH]c(Nc3nc(C)c4ccc(C)cc4n3)n2)cc1	-2	113*	.	0
O=C1NC(=O)C(=Cc2ccc(-c3cc(Cl)ccc3[N+](=O)[O-])o2)C(=O)N1	4	-2	.	2
C[C@H]1CN([C@@H](C)CO)C(=O)c2c(c3ccccc3n2C)-c2ccccc2CO[C@H]1CN(C)Cc1cccc2c1OCCCO2	.	.	.	0
COCc1cc(C)nc(OCC(=O)N/N=C/c2ccc(-c3cc([N+](=O)[O-])ccc3C)o2)c1C#N	2	10	0	.
Oc1ccc(/C=N/Nc2ccnc3cc(Cl)ccc23)cc1O	12*	-22	.	0
Oc1ccc(N=Nc2c(O)ccc3ccccc23)cc1	1	-1	-2	1
O=C1/C(=C/c2ccc(O)c(O)c2)SC(=S)N1Nc1ccccc1	-5	-24	.	.
C[C@H](CO)N1C[C@H](C)[C@@H](CN(C)C(=O)C2CCCCC2)Oc2ncc(/C=C/c3ccccc3)cc2C1=O	.	.	2	0
CC1CCCN(C(=S)Nc2ccc(F)cc2)C1 (configuration not stated)	-4	3	.	12*
COc1ccc(NC(=O)N(C)C[C@@H]2OCCCC[C@@H](C)Oc3ccc(NS(=O)(=O)c4ccccc4)cc3C(=O)N([C@@H](C)CO)C[C@@H]2C)cc1	.	.	-2	1
CC1(C)CC(=O)C(C=Nc2ccc(N)cc2)=C(O)C1	-8	-1	.	13*
C[C@@H]1CN([C@@H](C)CO)C(=O)c2cc(C#CCN(C)C)cnc2O[C@@H]1CN(C)C(=O)Nc1cc(F)ccc1F	.	.	-5	0
CNC(=O)N(O)C1N(/N=C/c2ccc(SC)cc2)C(=S)SC1(C)C (configuration not stated)	0	5	-1	10*
COc1ccc(/C=C/C(=O)N(C)Cc2cccs2)cc1S(=O)(=O)N1CCOCC1	26*	18	0	-1
O=C(NN1C(=O)/C(=C\c2ccc(O)c([N+](=O)[O-])c2)SC1=S)c1ccccc1Cl	15*	-1	5	1
O=C(O)c1cc(O)c2c(c1)[C@@H]([C@H]1c3cc(C(=O)O)cc(O)c3C(=O)c3c(O[C@@H]4O[C@H](CO)[C@@H](O)[C@H](O)[C@H]4O)cccc31)c1cccc(OC3O[C@H](CO)[C@@H](O)[C@H](O)[C@H]3O)c1C2=O (some centres not stated)	14*	-29	1	-39
COc1ccc(S(=O)(=O)Nc2ccc3c(c2)C(=O)N([C@@H](C)CO)C[C@@H](C)[C@@H](CN(C)S(=O)(=O)c2c(C)noc2C)OCCCC[C@@H](C)O3)cc1	.	.	0	0
Cc1cc(C)c(S(=O)(=O)c2ccc(Cl)cc2C)c(Cl)n1	-3	6	.	11*
COc1ccc(C(=O)Nc2ccccc2C(=O)O)cc1Cl	-7	-11	.	10*
COc1cccc(C2C(C(=O)c3cc4ccccc4o3)=C(O)C(=O)N2c2cc(C)on2)c1 (configuration not stated)	0	31	-2	1
O=C(c1ccccc1F)N1CC[C@@H]2[C@H](CO)Nc3ccc(-c4ccccc4)cc3[C@@H]21	.	.	-1	0
O=C(NC1CCCC1)c1sc(=S)n2c1[nH]c(=O)c1ccccc12	29*	7	-2	.
CC(=O)Nc1ccc(NC(=O)[C@@H]2CCCN2S(=O)(=O)c2ccc3c(c2)OCCO3)cc1	-2	2	-1	16*
Cc1c(Br)c(=O)oc2c(Br)c(O)c(O)cc12	13*	-3	.	-4
SMILES	FadD28 FP inh	Y pestis TopoI	BioA inh	TcdB inh
Cc1cc2nc3s/c(=C/c4ccc(-c5ccccc5C(=O)O)o4)c(=O)n3c2cc1C	1	-4	2	0
O=C(C[C@H]1C[C@@H]2c3cc(NC(=O)CC4CC4)ccc3O[C@@H]2[C@H](CO)O1)NCc1ccccc1	.	.	-1	1
CN(C)CC(=O)N1CC[C@@H]2[C@H]1c1cc(-c3ccccc3)ccc1N(C)[C@H]2CO	.	.	10	12*
CC(C)NC(=O)N1CC[C@@H]2[C@H]1c1cc(-c3ccccc3)ccc1N(C)[C@H]2CO	.	.	0	15*
COc1cc(OC)cc(C(=O)Nc2ccc(Cn3ccnc3)cc2)c1	-3	7	-1	0
CC(=O)Nc1n[nH]c(=S)s1	-3	0	.	18*
Brc1ccc(-c2nc3ccc(Br)cn3c2Cc2ccccc2)cc1	-2	.	3	0
Cc1ccc(NC(=O)C2OCCc3ccccc32)cc1C (configuration not stated)	-3	-5	-1	11*
COc1cc(Cc2ccc(N)c(OC)c2)ccc1N	-2	-9	.	15*
Cc1noc(C)c1NC(=O)N(C)C[C@H]1Oc2ccc(NC(=O)NC3CCCCC3)cc2C(=O)N([C@H](C)CO)C[C@H]1C	.	.	-1	0
O=C(CCN1c2ccccc2Sc2ccccc21)OCC(=O)N1CCN(C(=O)c2ccco2)CC1	4	52*	0	.

Assay outcomes (PubChem)
